Source: PubChem
A selection: hits, their analogues and other compounds. The true share with any hit is near 2.4%.
D2 ag-1 = human D2 receptor agonism in beta-arrestin assay. P14416. DiscoveRx PathHunter D2 beta-arrestin, luminescence, 90 min; 100% = 57 uM dopamine signal. 360,000 tested, 0.084% active. AID 624465. activation, % (concentration not given with the values); in the data active means activation above about 40%; inconclusive means between about 15% and that limit
Target sequence (P14416 whole entry, looked up): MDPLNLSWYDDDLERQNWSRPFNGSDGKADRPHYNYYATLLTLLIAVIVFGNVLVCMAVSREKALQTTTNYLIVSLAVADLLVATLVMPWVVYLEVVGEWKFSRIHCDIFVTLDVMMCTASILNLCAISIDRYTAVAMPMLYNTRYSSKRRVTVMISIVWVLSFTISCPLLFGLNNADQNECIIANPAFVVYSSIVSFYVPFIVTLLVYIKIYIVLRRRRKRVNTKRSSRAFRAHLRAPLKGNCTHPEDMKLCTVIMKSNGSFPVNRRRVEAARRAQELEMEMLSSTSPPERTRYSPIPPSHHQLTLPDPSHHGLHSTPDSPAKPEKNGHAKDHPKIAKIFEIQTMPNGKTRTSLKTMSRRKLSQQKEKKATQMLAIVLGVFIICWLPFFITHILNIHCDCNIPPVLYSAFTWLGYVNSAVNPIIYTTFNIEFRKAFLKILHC
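DiscoveRx PathHunter D2 beta-arrestin cells (2,100/well) attached overnight, then compound-stimulated 90 min at 37 C in HBSS/10 mM HEPES/0.1% Tween-20 buffer; beta-galactosidase complementation read by luminescence after 1 h at ambient temperature. Dopamine 57 uM final (EC100) as control.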
D2 PAM-1 = positively modulates the human D2 dopamine receptor allosterically; P14416; HEK293 T-REx D2, calcium flux, EC20 dopamine potentiation; potentiation, % at 10 µM; 340,000 tested, 0.34% active;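 active means potentiation over 3 SD above the plate norm, cut at about 30% in these data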; further: 0% is about no effect
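Primary screen. Calcium kinetics in induced HEK293 T-REx D2 cells: compound pre-addition 180 s, EC20 dopamine, 180 s more.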
D2 ag-2 = D2 dopamine receptor (human) agonism; P14416; activation, % at 2 µM; 340,000 tested, 0.53% active; HEK293 T-REx D2 cells, calcium flux agonist mode;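 active means activation over 3 SD above normal in the single-dose calcium agonist read, cut at about 30% in these data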; further: 0% is about no effect
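Agonism is scored from calcium flux in a force-coupled, inducible HEK293 cell line expressing D2, read kinetically for 180 s after compound addition against dopamine controls.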
D2 antagonist = antagonists of human D2 dopamine receptor; P14416; HEK293 TREx D2 cells, calcium flux, dopamine EC80; inhibition, % at 10 µM; 340,000 tested, 2% active; in the data active means inhibition above about 30%; inactive means below that, where a call was filed; further: 0% is about no effect
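Read-out: kinetic calcium fluorescence (1 cycle/s) in inducible HEK293 T-REx D2 cells after an EC80 dopamine addition that followed 180 s compound preincubation. Loss of the dopamine response indicates antagonism.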
D2 PAM-2 = positive allosteric modulators of human D2 dopamine receptor | DiscoveRx D2 beta-arrestin cells, luminescence, 90 min; 100% = 57 uM dopamine signal | potentiation, % (no concentration beside the values) | 360,000 tested, 0.23% active | AID 624464; in the data active means potentiation above about 50%; inconclusive means mostly about 30% to 49%
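PathHunter beta-arrestin assay in DiscoveRx D2 cells. Compounds were added with an EC20 of dopamine (50 nM final) for 90 min at 37 deg C. Luminescence was read 1 h after detection reagent, with 57 uM dopamine as the EC100 control.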
Numbers without * were called inactive; ? = inconclusive; · = no result shown.

SMILES | D2 ag-1 | D2 PAM-1 | D2 ag-2 | D2 antagonist | D2 PAM-2
COc1ccc(C)cc1S(=O)(=O)Nc1cccc(-c2ccc(N3CCCC3)nn2)c1 | · | 8.9 | 0.2 | · | ·
COc1ccc(/C=N/NC(=O)c2nnn(-c3nonc3N)c2-c2cccs2)cc1OC | 4.8 | 4.1 | 0.1 | 2.2 | 4.8
CCN(CC(=O)Nc1c(F)cccc1F)C(=O)/C=C/c1cn(Cc2ccccc2)nc1-c1cccnc1 | 0.7 | 7.3 | 0.1 | 32.3* | 1.0
Cc1cc(N2CCN(c3ccccc3)CC2)n2ncnc2n1 | -1.9 | 6.2 | 0.4 | -6.8 | -1.9
CCSc1nc2c(c(=O)[nH]c(=O)n2C)n1C/C=C(/C)Cl | -1.1 | 48.4* | 0.4 | 3.4 | 4.4
Cc1cc(O)c2c(c1)C(=O)[C@@]13Oc4c5c(c(O)c6c(O)cc(C)cc46)C(=O)C[C@H](O)[C@H]5[C@@H]1[C@@H](O)CC(=O)C3=C2O | 10.6 | · | · | · | 66.3*
Cc1cccc(Nc2nc(N)c([N+](=O)[O-])c(N3CCCC(C)C3)n2)c1 (centres undefined) | -8.3 | 17.5 | 0.7 | 13.3 | -28.3
COc1ccc(N2CCN(CCCNC(=O)Nc3ccccc3)CC2)cc1 | -1.4 | 11.7 | 0.2 | -2.5 | -24.2
Cc1ccccc1NC(=O)CSC1=C(C#N)C(c2ccsc2)CC(=O)N1 (centres undefined) | -2.1 | -0.7 | 1.1 | 36.7* | -0.3
O=C(CSc1cccc(C(F)(F)F)c1)NC(=O)c1ccccc1 | -1.6 | -7.4 | -1.8 | 0.1 | -12.6
O=C(CCC1CCCCC1)Nc1ccc(C(=O)c2ccncc2)cc1 | -0.2 | -8.7 | -0.9 | 47.7* | -22.8
Cc1ccc(/C=[N+](\[O-])c2ccc(N(C)C)cc2)c2nsnc12 | 2.5 | -4.2 | 9.2 | 48.4* | 8.2
CC(C)OCCCNC(=O)c1ccc(CN2CCc3ccccc3C2)cc1 | -5.9 | -21.3 | -0.4 | 44.1* | -25.4
O=C(COCc1cc(-c2ccc(F)cc2)on1)Nc1cc(F)ccc1F | · | -9.9 | · | · | ·
OCC1(Cc2ccccc2)CCCN(Cc2ccc(-c3ccco3)cc2)C1 (centres undefined) | -5.9 | -20.1 | -1.9 | 54.2* | -28.9
Brc1cccc(OCCCN2CCCCCC2)c1 | 0.8 | -31.3 | 0.0 | 13.9 | -23.0
Cc1cccc(NC(=S)NC(NC(=O)c2ccco2)C(Cl)(Cl)Cl)c1 (centres undefined) | 0.2 | -23.8 | 0.6 | 30.3* | -28.7
CC1=C(c2ccc(C)cc2)S(=O)(=O)NC1=NCCCN1CCN(c2ccccc2F)CC1 | · | -6.2 | -1.2 | · | ·
COc1ccc(OC)c(NC(=O)Cn2c(=O)n(-c3ccc(Cl)cc3)c(=O)c3c(C)c(C)sc32)c1 | · | -0.3 | 0.1 | · | ·
Cc1cccc(/C(N)=N/OC(=O)c2ccc3c(c2)OCO3)c1 | ? | 4.9 | 1.3 | -9.2 | 57.0*
Cc1ccccc1NC(=O)c1c(C)oc2ccc(O)c(CN3CCCC3)c12 | · | -2.5 | -0.8 | · | ·
Cc1sc(NC(=O)c2ccco2)c(CN2CCN(c3ccc(F)cc3)CC2)c1C | 1.3 | -5.2 | 0.5 | 33.0* | -3.9
OCC1(CCc2ccccc2)CCCN(CCCc2ccccc2)C1 (centres undefined) | 4.8 | -22.7 | 0.2 | 76.4* | -23.2
Cc1ccc(SCC(=O)OCC(=O)N(CCC#N)c2ccccc2)cc1 | -5.6 | 7.2 | -0.3 | 33.2* | 5.5
Cc1ccc(S(=O)(=O)C(CNC(=O)C(=O)NCCc2ccc(Cl)cc2)c2cccs2)cc1 (centres undefined) | · | -6.5 | 0.0 | · | ·
SMILES | D2 ag-1 | D2 PAM-1 | D2 ag-2 | D2 antagonist | D2 PAM-2
Cc1cc(NC(c2nnc(-c3ccccc3)o2)c2ccccc2F)ccc1Br (centres undefined) | · | -12.0 | 8.7 | · | ·
O=C(O)CC1S/C(=N\N=C2CCCCCCC2)N(c2ccccc2)C1=O (centres undefined) | 0.6 | 1.2 | 0.0 | -2.9 | -0.3
Cc1ccc(C(=O)C2CCN(CC(=O)N3CCN(c4ccc(F)cc4)CC3)CC2)cc1 | 1.3 | -13.9 | 0.3 | 51.2* | -12.9
CC(=O)Nc1ccccc1-c1nc2ccccc2n(C(C)C(=O)Nc2cccc(C)c2C)c1=O (centres undefined) | · | 6.7 | -1.6 | · | ·
CC1=C(C(=O)Nc2ccccc2C)C(c2cccs2)n2nc(SCc3ccccc3)nc2N1 (centres undefined) | · | 1.9 | -0.4 | · | ·
OCCC1CN(Cc2cccc3nonc23)CCN1C1CCCCC1 (centres undefined) | -6.3 | -13.1 | -0.8 | 37.7* | -16.0
O=C(c1n[nH]c2ccccc12)N1CCOCC1 | 0.3 | -11.8 | 1.5 | 38.5* | -4.6
O=c1c2oc3ccccc3c2n(Cc2ccc(Cl)cc2)c(=O)n1Cc1ccco1 | · | 5.5 | -0.5 | · | ·
C[C@H](NC(=O)OCc1ccccc1)c1nnc([C@H](C)NC(=O)OCc2ccccc2)o1 | 6.0 | 9.2 | -0.2 | 38.3* | -8.4
CN1CCN(NC(=O)CSc2ccc(Cl)cc2Cl)CC1 | -2.3 | 2.6 | 0.4 | 45.8* | -4.2
Cc1nn(Cc2ccccc2Cl)c2sc(C(=O)Nc3nccs3)cc12 | 3.0 | -8.6 | -1.9 | 38.4* | 8.1
Cc1onc(-c2ccccc2Cl)c1C(=O)NCCCN1CCOCC1 | -1.2 | 6.9 | 1.3 | 15.0 | -1.0
Cc1ccc(NC(=O)Cc2ncc(C(F)(F)F)cc2Cl)cc1Cl | -1.2 | -7.4 | -0.2 | 43.9* | -17.4
Cc1ccc(C(=O)N/C(N)=N/c2nc3ccccc3o2)cc1 | -1.8 | 8.3 | 0.3 | 53.0* | 0.5
CCCSc1ncc(Cl)c(C(=O)Nc2c(C(=O)c3ccc(C)cc3)oc3ccccc23)n1 | · | 2.0 | 0.7 | · | ·
O=C(O)[C@H]1CCCC[C@H]1C(=O)NCCc1ccccc1 | -1.0 | -2.9 | -0.6 | 44.8* | -1.5
OC(COc1ccc(Cl)cc1)CN1CCN(c2cccc(Cl)c2)CC1 (centres undefined) | 2.9 | -21.7 | 2.3 | 72.7* | -16.4
O=C(COc1ccccc1F)Nc1ccccc1OCc1cc(=O)n2ccccc2n1 | · | 7.4 | · | · | ·
COc1ccccc1/C=C/c1nc(C#N)c(NCc2ccccc2)o1 | · | -8.2 | · | · | ·
COc1ccc(NS(=O)(=O)c2ccc(C)c(C(=O)NCC(c3ccco3)N(C)C)c2)cc1 (centres undefined) | -1.5 | -4.4 | 1.3 | 22.6 | -18.7
COc1ccccc1NC(=S)NNC(=O)c1nn(C)c(C)c1Br | -6.1 | -6.2 | 1.7 | -3.6 | -13.4
CCCOC(=O)c1ccc(NC(=O)c2nc3nc(C)cc(C)n3n2)cc1 | -3.0 | 31.1* | -0.7 | 7.8 | -7.6
O=C(Nc1ccc(Cl)cc1Cl)c1cc(S(=O)(=O)N2CCC3(CC2)OCCO3)ccc1F | · | 4.8 | 0.5 | · | ·
O=C(CCN=C1NS(=O)(=O)c2ccccc21)OCc1nnc(-c2ccc([N+](=O)[O-])cc2)o1 | 14.4 | · | · | · | 68.7*
CC1=C(C(=O)Nc2ccccc2)C(c2ccc(C(=O)O)cc2)n2nc(SCC(=O)c3ccc(C)cc3)nc2N1 (centres undefined) | · | 11.8 | · | · | ·
Cc1ccc(C)n1-c1c(C(=O)NCCCN2CCN(c3ccc(F)cc3)CC2)sc2ncccc12 | · | -27.5 | · | · | ·
